Test results taken from PubChem BioAssay (NCATS).
Results filed as inconclusive are left out. A call without a number means that no potency is given here. Calls of active or inactive are those of the source. Calls come from the whole dose curve; as a rule, active = well fitted curve in the direction sought with a large enough effect; inconclusive = small, poorly fitted or top-dose-only effect, or another doubt; inactive = no such curve, though single readings can be large; an effect the other way counts as inactive or inconclusive.

What was measured:
[1] = molecular target: Aldehyde dehydrogenase, mitochondrial (Homo sapiens) (UniProt P05091); experiment: qHTS for Inhibitors of the Aldehyde Dehydrogenase Family (ALDH2) Primary screen (AID 2061308); conditions: ALDH2 enzyme inhibition qHTS, 1536-well; series mostly up to 56 µM; note: nearly all actives have a fitted effect of over 55% in size
[2] = molecular target: Retinaldehyde dehydrogenase 3 (Homo sapiens) (UniProt P47895); experiment: qHTS for Inhibitors of the Aldehyde Dehydrogenase Family (ALDH1A3) Primary screen (AID 2061315); conditions: ALDH inhibition qHTS; series mostly up to 56 µM

| SMILES | Potency [1] | Potency [2] |
| --- | --- | --- |
| O=C1CCc2cc(S(=O)(=O)Nc3cccc(F)c3)ccc2N1 | inactive | inactive |
| Cc1ccc(OCCn2c(CCNC(=O)CCN3CCCCC3)nc3ccccc32)cc1 | inactive | inactive |
| O=C(NCCCCN1CCN(c2cccc(Cl)c2Cl)CC1)c1cc2ccccc2s1 | inactive | inactive |
| FC(F)(F)c1ccccc1-c1nc(NCc2ccc(-c3ccc4c(c3)OCO4)cc2)c2ccccc2n1 | inactive | inactive |
| N#Cc1c(-c2cccc(C(F)(F)F)c2)no[n+]1[O-] | inactive | inactive |
| CCCCn1cnc2cc(C(=O)N3CCCCC3)ccc21 | inactive | inactive |
| Cc1ccc2nc(NC3=NC4(CCCC4)C4=C(CCCC4=O)N3)oc2c1 | inactive | inactive |
| COc1ccc2c(c1)N1C(=O)C[C@@]34C=CC[N@+]5([O-])CC[C@H]2[C@H](CC3)[C@@]145 | inactive | inactive |
| CCN(CC)CCn1c(-c2ccccc2)nc2c(N3CCOCC3)nc(C)nc21 | inactive | inactive |
| CCOc1ccc(CCNC(=O)c2csc(Br)n2)cc1OCC | inactive | inactive |
| COc1ccc(C2=Nn3c(nnc3-c3ccccc3C(F)(F)F)SC2)cc1O[C@H]1CCOC1 | inactive | inactive |
| CCOC(=O)c1ccoc1-c1ccc2ncnc(NCCc3cnc[nH]3)c2c1 | inactive | inactive |
| CC(C)c1nc(Nc2nc3ccccc3o2)nc2c1CCCC2 | inactive | inactive |
| CCc1cccc(Nc2nn3c(=O)c4ccccc4nc3s2)c1 | inactive | inactive |
| Cc1nc(NC2CCCCC2)c2nc(-c3ccccc3)n(CCN3CCCCC3)c2n1 | inactive | inactive |
| CCc1ccc(S(=O)(=O)Nc2cnccc2C(=O)Nc2nc(-c3ccccc3)cs2)cc1 | inactive | inactive |

| SMILES | Potency [1] | Potency [2] |
| --- | --- | --- |
| Cc1ccc(S(=O)(=O)Nc2ccc(C)cc2C(=O)Nc2nc(-c3ccccc3)cs2)cc1 | inactive | inactive |
| c1cncc(CNc2ccnc(-c3ccc4c(c3)OCO4)n2)c1 | inactive | inactive |
| N#Cc1ccc(-c2nc(NCc3ccc(-c4ccnc(C(F)(F)F)c4)cc3)c3ccccc3n2)cc1 | inactive | inactive |
| Cc1cc(C)nc(NC(=S)N2CCN(c3cncnc3)CC2)c1 | inactive | inactive |
| COc1ccccc1/C=C/C(=O)NCCc1nc2ccccc2n1CCOc1ccc(C)cc1 | inactive | inactive |
| Cc1cc(C)n2ncc(C(=O)Nc3ccc(C#N)cc3)c2n1 | inactive | inactive |
| Cc1ccc(CNc2ncc(N3CCCCC3)cn2)cc1 | inactive | inactive |
| Fc1ccccc1-c1nc(-c2ccc(-c3nn[nH]n3)cc2)no1 | inactive | inactive |
| C=C(C(=O)O)[C@H]1C[C@]2(C)C(=O)CC[C@]23O[C@H]1C[C@@H]3C | inactive | inactive |
| O=C(O)c1ccc2c(c1)C(=O)N([C@H](Cc1ccc(O)cc1)C(=O)O)C2=O | inactive | inactive |
| Cc1ccc(OCCn2c(CCNC(=O)c3cc(N)ccc3N)nc3ccccc32)cc1 | inactive | inactive |
| COC(=O)c1sc2c(c1-c1nc3ccccc3s1)CCNC2 | inactive | inactive |
| COc1cccc(C2=Nn3c(nnc3-c3ccccc3OC)SC2)c1 | inactive | inactive |
| Cn1cnc(CCNc2ncnc3ccc(-c4ccc5c(c4)OCO5)cc23)c1 | inactive | inactive |
| COc1ccc(CNC(=O)c2nc(S(=O)(=O)Cc3ccccc3)ncc2Cl)cc1 | inactive | inactive |
